Laboratory results: PubChem BioAssay AID1159580 (chemical genetic matrix, 2015)
Values joined by “and” are separate entries in the source; they are usually repeats but may differ in a detail not shown here. Equal entries are not always repeated. Among all 5,500 compounds or so, about 2,000 (36%) were called active. Not shown: some 18% with an inconclusive outcome. No stated cut-off is given here; in the data, active means normalized growth mostly below about 0.91 (no sharp cut-off); inconclusive means no clear call, values can overlap the other calls; inactive means mostly above about 0.92. The list shows a part of the results.

Assay: chemical genetic growth profiling, strain panel (AID 1159580);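 further: tested at 20 µM; growth read once vehicle control cultures reached saturation at 30 °C; 1 = growth at the plate median or of vehicle wells; lower values mean less growth of the strain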
Settings: growth OD

Measured: normalized growth

Cc1cc(N)c2ccccc2[n+]1CCCCCCCCCC[n+]1c(C)cc(N)c2ccccc21
active: S. cerevisiae deletion strains, locus YJL187C, strain SWE1, active compounds read low 0.066 | S. cerevisiae deletion strains, locus YJR043C, strain POL32, active compounds read low 0.0703 | S. cerevisiae deletion strains, locus YJR075W, strain HOC1, active compounds read low 0.0707 and 0.0679 | S. cerevisiae deletion strains, locus YKL009W, strain mrt4, active compounds read low 0.107 | S. cerevisiae deletion strains, locus YKL068W, active compounds read low 0.0834 | S. cerevisiae deletion strains, locus YKL085W, strain MDH1 (second series), active compounds read low 0.0842 | S. cerevisiae deletion strains, locus YKL085W, strain MDH1, active compounds read low 0.0842 | S. cerevisiae deletion strains, locus YKL160W, strain elf1, active compounds read low 0.0728 | S. cerevisiae deletion strains, locus YKL190W, strain CNB1, active compounds read low 0.0496 | S. cerevisiae deletion strains, locus YKR001C, strain vps1, active compounds read low 0.0684 | S. cerevisiae deletion strains, locus YKR026C, strain gcn3, active compounds read low 0.0705 | S. cerevisiae deletion strains, locus YKR091W, strain srl3, active compounds read low 0.0679 | S. cerevisiae deletion strains, locus YLL001W, strain dnm1, active compounds read low 0.0644 | S. cerevisiae deletion strains, locus YLL026W, active compounds read low 0.0616 | S. cerevisiae deletion strains, locus YLL041C, strain sdh2, active compounds read low 0.0642 | S. cerevisiae deletion strains, locus YLR027C, strain aat2, active compounds read low 0.0617 | S. cerevisiae deletion strains, locus YLR039C, strain RIC1, active compounds read low 0.0806 | S. cerevisiae deletion strains, locus YLR058C, strain SHM2, active compounds read low 0.0484 | S. cerevisiae deletion strains, locus YLR102C, strain apc9, active compounds read low 0.0687 | S. cerevisiae deletion strains, locus YLR221C, strain rsa3, active compounds read low 0.0648 | S. cerevisiae deletion strains, locus YLR258W, strain gsy2, active compounds read low 0.0653 | S. cerevisiae deletion strains, locus YLR262C, strain YPT6 (second series), active compounds read low 0.0835 | S. cerevisiae deletion strains, locus YLR262C, strain YPT6, active compounds read low 0.107 | S. cerevisiae deletion strains, locus YLR268W, strain sec22, active compounds read low 0.0712 | S. cerevisiae deletion strains, locus YLR320W, strain mms22, active compounds read low 0.0855 | S. cerevisiae deletion strains, locus YLR330W, strain CHS5, active compounds read low 0.0547 | S. cerevisiae deletion strains, locus YLR342W, strain FKS1 (second series), active compounds read low 0.0723 | S. cerevisiae deletion strains, locus YLR342W, strain FKS1, active compounds read low 0.0695 | S. cerevisiae deletion strains, locus YLR357W, strain rsc2, active compounds read low 0.126 | S. cerevisiae deletion strains, locus YLR370C, strain arc18, active compounds read low 0.0633 | S. cerevisiae deletion strains, locus YLR371W, strain rom2, active compounds read low 0.0663 | S. cerevisiae deletion strains, locus YLR384C, strain iki3, active compounds read low 0.0616 | S. cerevisiae deletion strains, locus YLR418C, strain cdc73, active compounds read low 0.101 | S. cerevisiae deletion strains, locus YML016C, strain PPZ1, active compounds read low 0.0475 | S. cerevisiae deletion strains, locus YML032C, strain rad52, active compounds read low 0.0723 | S. cerevisiae deletion strains, locus YML120C, strain ndi1, active compounds read low 0.0605 | S. cerevisiae deletion strains, locus YML124C, strain tub3, active compounds read low 0.0637 | S. cerevisiae deletion strains, locus YMR058W, strain fet3, active compounds read low 0.0627 | S. cerevisiae deletion strains, locus YMR078C, strain ctf18, active compounds read low 0.0768 | S. cerevisiae deletion strains, locus YMR125W, strain sto1, active compounds read low 0.0824 | S. cerevisiae deletion strains, locus YMR129W, active compounds read low 0.069 | S. cerevisiae deletion strains, locus YMR205C, strain PFK2, active compounds read low 0.0906 | S. cerevisiae deletion strains, locus YMR223W, strain ubp8, active compounds read low 0.0681 | S. cerevisiae deletion strains, locus YMR231W, strain pep5, active compounds read low 0.0782 | S. cerevisiae deletion strains, locus YMR263W, strain SAP30, active compounds read low 0.0586 | S. cerevisiae deletion strains, locus YMR307W, strain GAS1, active compounds read low 0.119 and 0.0541 | S. cerevisiae deletion strains, locus YNL067W, strain RPL9B, active compounds read low 0.0529 | S. cerevisiae deletion strains, locus YNL071W, strain lat1, active compounds read low 0.0636 | S. cerevisiae deletion strains, locus YNL128W, strain TEP1, active compounds read low 0.0667 and 0.0791 | S. cerevisiae deletion strains, locus YNL153C, strain GIM3, active compounds read low 0.0526 and 0.0904 | S. cerevisiae deletion strains, locus YNL175C, strain NOP13, active compounds read low 0.0762 | S. cerevisiae deletion strains, locus YNL197C, strain WHI3, active compounds read low 0.0722 | S. cerevisiae deletion strains, locus YNL209W, strain ssb2, active compounds read low 0.0673 | S. cerevisiae deletion strains, locus YNL224C, strain SQS1, active compounds read low 0.0723 | S. cerevisiae deletion strains, locus YNL233W, strain BNI4, active compounds read low 0.0625 | S. cerevisiae deletion strains, locus YNL248C, strain rpa49, active compounds read low 0.0815 | S. cerevisiae deletion strains, locus YNL250W, strain rad50, active compounds read low 0.136 | S. cerevisiae deletion strains, locus YNL271C, strain bni1, active compounds read low 0.0837 | S. cerevisiae deletion strains, locus YNL298W, strain CLA4, active compounds read low 0.0752 | S. cerevisiae deletion strains, locus YNL307C, strain MCK1, active compounds read low 0.0714 | S. cerevisiae deletion strains, locus YNL322C, strain KRE1 (second series), active compounds read low 0.0698 | S. cerevisiae deletion strains, locus YNL322C, strain KRE1, active compounds read low 0.0558 | S. cerevisiae deletion strains, locus YNR049C, strain mso1, active compounds read low 0.0605 | S. cerevisiae deletion strains, locus YNR052C, strain pop2, active compounds read low 0.0672 | S. cerevisiae deletion strains, locus YOL006C, strain TOP1, active compounds read low 0.11 | S. cerevisiae deletion strains, locus YOL147C, strain pex11, active compounds read low 0.0611 | S. cerevisiae deletion strains, locus YOR001W, strain rrp6, active compounds read low 0.0775 | S. cerevisiae deletion strains, locus YOR061W, strain CKA2, active compounds read low 0.0489 | S. cerevisiae deletion strains, locus YOR069W, strain VPS5, active compounds read low 0.0494 | S. cerevisiae deletion strains, locus YOR070C, strain gyp1, active compounds read low 0.0633 | S. cerevisiae deletion strains, locus YOR080W, strain dia2, active compounds read low 0.0687 | S. cerevisiae deletion strains, locus YOR083W, strain WHI5 (second series), active compounds read low 0.081 | S. cerevisiae deletion strains, locus YOR083W, strain WHI5, active compounds read low 0.0703 | S. cerevisiae deletion strains, locus YOR106W, strain vam3, active compounds read low 0.065 | S. cerevisiae deletion strains, locus YOR136W, strain idh2, active compounds read low 0.0784 | S. cerevisiae deletion strains, locus YOR144C, strain elg1, active compounds read low 0.0641 | S. cerevisiae deletion strains, locus YOR184W, strain ser1, active compounds read low 0.0725 | S. cerevisiae deletion strains, locus YOR265W, strain rbl2, active compounds read low 0.0616 | S. cerevisiae deletion strains, locus YOR270C, strain vph1, active compounds read low 0.0961 | S. cerevisiae deletion strains, locus YOR290C, strain snf2, active compounds read low 0.0714 | S. cerevisiae deletion strains, locus YOR316C, strain cot1, active compounds read low 0.066 | S. cerevisiae deletion strains, locus YPL051W, strain arl3, active compounds read low 0.0687 | S. cerevisiae deletion strains, locus YPL055C, strain LGE1, active compounds read low 0.0706 and 0.0896 | S. cerevisiae deletion strains, locus YPL078C, strain atp4, active compounds read low 0.0678 | S. cerevisiae deletion strains, locus YPL106C, strain sse1, active compounds read low 0.111 | S. cerevisiae deletion strains, locus YPL240C, strain hsp82, active compounds read low 0.0603 | S. cerevisiae deletion strains, locus YPL241C, strain CIN2, active compounds read low 0.0524 and 0.0485 | S. cerevisiae deletion strains, locus YPR119W, strain clb2, active compounds read low 0.0709 | S. cerevisiae deletion strains, locus YPR141C, strain kar3, active compounds read low 0.0821 | S. cerevisiae deletion strains, locus YPR163C, strain tif3, active compounds read low 0.0791 | S. cerevisiae deletion strains, locus YPR167C, strain met16, active compounds read low 0.0671 | S. cerevisiae deletion strains, strain wtn01, active compounds read low 0.0664 | S. cerevisiae strains, strain wild type, active compounds read low 0.0519
